# Experimental data reported in PubChem BioAssay (NCATS).
# Results filed as inconclusive are left out. A number with no mark means an inactive call. Active and inactive are the calls of the source. Calls follow the shape of the dose curve; as a rule, active = well fitted inhibition curve with a large enough effect; inconclusive = small, poorly fitted or top-dose-only effect; inactive = flat fitted curve, though single readings scatter.
# Key:
# [1] = system: CRL-7250; test: Cytotoxic Profiling of Annotated Libraries Using Quantitative High-Throughput Screening (AID 1296008); conditions: Five cell lines viability, CellTiter-Glo ATP luminescence, 48-72 h; max response: stronger effect = lower value; also: nearly all actives have a fitted effect of over 60% in size
# Method in brief: (§1)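 Compounds were pin-transferred onto cells and incubated 48 or 72 hr at 37 degree Celsius, 95% humidity. CellTiter-Glo was added, plates sat 10 min at room temperature, then ATP-coupled luminescence was imaged as the viability read-out.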
# [2] = system: HEK293; test: as above; conditions: Five cell lines viability, CellTiter-Glo ATP luminescence, 48-72 h; max response: stronger effect = lower value
# Method in brief: as §1
# % is scaled to controls: 0 for no effect and ±100 for the full control effect; potency is read from the fitted curve at half-maximal effect.
smiles,measurement,setting,value
O=C1NC(=O)C(c2cn3c4c(cccc24)CCC3)C1c1c[nH]c2ccccc12 (stereo unspecified),Potency,[1],5.8 µM (active)
same,Potency,[2],1.03 µM (active)
CC(C)=CCC[C@](C)(O[C@@H]1O[C@H](CO)[C@@H](O)[C@H](O)[C@H]1O)[C@H]1CC[C@]2(C)[C@@H]1[C@H](O)CC1[C@@]3(C)CC[C@H](O)C(C)(C)C3[C@@H](O[C@@H]3O[C@H](CO)[C@@H](O)[C@H](O)[C@H]3O[C@@H]3OC[C@@H](O)[C@H](O)[C@H]3O)C[C@]12C (stereo partly specified),max response,[1],-28%
same,max response,[2],-0.716%
CC(C)=CCC(O)/C(C)=C/CO[C@@H]1O[C@H](CO)[C@@H](O)[C@H](O)[C@H]1O (stereo partly specified),outcome,[1],inactive
same,max response,[2],-0.719%
C=C(C(=O)O)C1CCC2(C)CCC(O)C(C)(O)C2C1 (stereo unspecified),max response,[1],-18%
same,max response,[2],-0.305%
N[C@@]1(C(=O)O)CC[C@H]2[C@H](C(=O)O)[C@H]21,outcome,[1],inactive
same,max response,[2],4.28%
Nc1ccc(-c2cccc3c(=O)cc(N4CCOCC4)oc23)cc1,Potency,[1],5.8 µM (active)
same,Potency,[2],7.31 µM (active)
C=C1CC2C(C)(CCC(=O)O)C(C(C)(C)O)CCC2(C)C2C(=O)OC(C)(C(=O)OC)C(=O)C12C (stereo unspecified),max response,[1],-2.01%
same,max response,[2],3.75%
CC(C)(C)NC(=O)[C@@H](c1cccnc1)N(C(=O)c1ccco1)c1ccc(C(C)(C)C)cc1,max response,[1],4.34%
same,max response,[2],-16.3%
CCCCc1ccc(C(=O)Nc2cc(-c3ccc(Cl)cc3)nn2-c2ccc(Cl)cc2)cc1,max response,[1],-0.768%
same,max response,[2],-22.4%
CC(O)(CC(=O)O)CC(=O)OCc1ccc(O[C@@H]2O[C@H](CO)[C@@H](O)[C@H](O)[C@H]2O)cc1 (stereo partly specified),outcome,[1],inactive
same,max response,[2],-1.35%
C=C(C(=O)O)C1CCC2(C)CCC(O)C(=C)C2C1 (stereo unspecified),max response,[1],-9.49%
same,max response,[2],-0.847%
CCC(Nc1ncnc2nc[nH]c12)c1nc2cccc(F)c2c(=O)n1-c1ccccc1 (stereo unspecified),max response,[1],-7.4%
same,max response,[2],-7.81%
CN[C@@H]1[C@H](O[C@H]2[C@H](O[C@@H]3[C@@H](O)[C@H](O)[C@@H](N=C(N)N)[C@H](O)[C@H]3N=C(N)N)O[C@@H](C)[C@]2(O)C=O)O[C@@H](CO)[C@H](O)[C@H]1O,max response,[1],2.94%
same,max response,[2],4.73%
C1CCC[C@H]2CCCN3CC[C@@H](CCCCCC[C@@H]4CCCN5CC[C@@H](CC1)O[C@@H]45)O[C@@H]23,max response,[1],0.135%
same,max response,[2],4.46%
CC(C)Oc1ccc(C(=O)NC(CNC(=O)CN(C)C)Cc2ccc(-c3cn4cccc(C(C)O)c4n3)cc2)cc1Cl (stereo unspecified),max response,[1],-25.1%
same,Potency,[2],0.206 µM (active)
CC[C@H]1OC(=O)[C@H](C)[C@@H](O[C@H]2C[C@@](C)(OC)[C@@H](O)[C@H](C)O2)[C@H](C)[C@@H](O[C@@H]2O[C@H](C)C[C@H](N(C)C)[C@H]2O)[C@](C)(O)C[C@@H](C)C(=O)[C@H](C)[C@H]2OC(=O)O[C@@]21C,max response,[1],0.0016%
same,max response,[2],-4.98%
CC(C)(C)Nc1nc2cc(Cl)c(Cl)cc2nc1S(C)(=O)=O,Potency,[1],16.4 µM (active)
same,Potency,[2],4.11 µM (active)
C=C[C@H]1[C@H](O[C@@H]2O[C@H](CO)[C@@H](O)[C@H](O)[C@H]2O)OC=C(C(=O)OC)[C@H]1C/C=C(/C=O)[C@@H]1C(C(=O)OC)=CO[C@@H](O[C@@H]2O[C@H](CO)[C@@H](O)[C@H](O)[C@H]2O)[C@@H]1C=C,max response,[1],-8.61%
same,max response,[2],-29.3%
C[C@H](N)C(=O)N[C@@H](Cc1ccc(O)cc1)C(=O)N1CCC[C@H]1C(=O)NCC(=O)N[C@@H](CCCCN)C(=O)N[C@@H](Cc1ccccc1)C(N)=O,outcome,[1],inactive
same,max response,[2],2.75%
N#Cc1ccc2[nH]cc(CCCCN3CCN(c4ccc5oc(C(N)=O)cc5c4)CC3)c2c1,max response,[1],-7.54%
same,Potency,[2],8.2 µM (active)
CC(=O)c1cc2c(cc1O)OC(C)(C)C=C2,outcome,[1],inactive
same,max response,[2],0.43%
CCNC(=O)Nc1ccc(-c2nc3c(c(N4CCOC[C@@H]4C)n2)CCN(c2ncccn2)C3)cc1,Potency,[1],0.259 µM (active)
same,Potency,[2],0.184 µM (active)
CC(C)=CCC[C@](C)(O[C@@H]1O[C@H](CO[C@@H]2O[C@H](CO)[C@@H](O)[C@H](O)[C@H]2O)[C@@H](O)[C@H](O)[C@H]1O)C1CC[C@]2(C)[C@@H]1[C@H](O)CC1[C@@]3(C)CC[C@H](O[C@@H]4O[C@H](CO)[C@@H](O)[C@H](O)[C@H]4O[C@@H]4O[C@H](CO)[C@@H](O)[C@H](O)[C@H]4O)C(C)(C)[C@@H]3CC[C@]12C (stereo partly specified),max response,[1],-3.43%
same,max response,[2],0.0713%
N#C[C@@H]1C[C@H](F)CN1C(=O)CNC1[C@H]2CN(C(=O)c3ccc(F)cc3)C[C@@H]12 (stereo partly specified),max response,[1],-1.2%
same,max response,[2],2.87%
COC(=O)C1=COC(OC2OC(CO)C(O)C(O)C2O)C2C1C=CC2(O)CO (stereo unspecified),outcome,[1],inactive
same,max response,[2],-11.3%
CC(=O)C1=C(C)N(c2cccc(C(F)(F)F)c2)C(=O)N[C@H]1c1ccc(C#N)nc1,max response,[1],2.3%
same,max response,[2],-4.03%
O=C1Nc2ccccc2C(O)(c2ccccc2)C1O (stereo unspecified),max response,[1],0.0908%
same,max response,[2],-7.58%
CC/C=C\[C@H](O)[C@H](O)C1=C(C)C(=O)[C@]2(O1)C(=O)N[C@@](OC)(C(=O)c1ccccc1)[C@@H]2O,max response,[1],-16%
same,max response,[2],-0.3%
